KB-3-1 tox: KB-3-1 parental cell cytotoxicity. Potency, µM (series often up to 46.1 µM), actives largely listed as cytotoxic. KB-3-1 viability, CellTiter-Glo ATP luminescence, 72 h. hit rate 1.4% among 400,000; further: on the % scale 0 is the no-effect control and ±100 the full control effect; nearly all actives have a fitted effect of over 60% in size
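Using CellTiter-Glo luminescence, growth of non-resistant KB-3-1 adenocarcinoma cells is assessed 72 h after pin-tool compound addition at 37 °C. Normalized responses across the concentration series yield fitted curves.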
HT1080-NT tox: kills 2HG-producing HT-1080-NT fibrosarcoma cells; HT-1080-NT fibrosarcoma viability, CellTiter-Glo ATP luminescence, 48 h; Potency, µM (titrated, usually from 46.1 µM), for inactives: at the top dose activity, negative = less viability, usual class: cytotoxic; hit rate 1.6% among 360,000; AID 686970;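 further: NT is the 2HG producing partner of a matched IDH1 knockdown line; 0% = DMSO-treated cells and -100% = media-only wells without cells; nearly all actives have a fitted effect of over 55% in size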
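Fibrosarcoma NT cells, 750 per well in 5% FBS RPMI, were exposed to compound for 48 hours. Viability: CellTiter-Glo luminescence.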
SW480 rereplic: inducers of DNA re-replication in SW480 colon cancer cells; SW480 DNA re-replication, Hoechst DNA content imaging, 48 h; Potency, µM (top dose mostly 46.1 µM), for the others: top-dose re-replication activation, usual class: activators; hit rate 1.8% among 340,000; AID 624297; further: % of control where 0% means no effect; nearly all actives have a fitted effect of over 55% in size
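SW480 cells exposed to compounds for 48 hr at 37 C, 5% CO2, then Hoechst-stained 40 min. Nuclear DNA content imaged by fluorescence scanning (405 nm excitation, 500-530 nm emission); re-replication scored as increased high-intensity nuclei.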
KB-V1 cytotox: KB-V1 MDR subline cytotoxicity; hit rate 3.4% among 400,000; KB-V1 MDR cells viability, CellTiter-Glo, 72 h; Potency, µM (top dose mostly 46.1 µM), usual class: cytotoxic; AID 1347076; further: on the % scale 0 is the no-effect control and ±100 the full control effect; nearly all actives have a fitted effect of over 60% in size
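Compound-treated KB-V1 multidrug-resistant cells, 72 h, 37 degrees C; viability by CellTiter-Glo. Fitted qHTS curves give the values.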
HT1080 IDH1KD tx: kills HT-1080 cells with IDH1 knockdown | AID 686971 | Potency, µM (series often up to 46.1 µM), for the others: at the highest dose activity, negative = toxicity, most hits filed as cytotoxic | hit rate 2% among 360,000 | HT-1080 IDH1 knockdown viability, ATP luminescence, 48 h;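 further: 0% = DMSO wells and -100% = cell-free medium wells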
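Using the IDH1-knockdown HT-1080 line run in the same batch and compound series as the NT line, viability after 48 h at 37 °C was determined by CellTiter-Glo luminescence and expressed as % activity.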
MCF10A rereplic: induces DNA re-replication in MCF 10a normal breast cells | hit rate 2.9% among 350,000 | AID 624296 | MCF 10A DNA re-replication, Hoechst nuclear intensity, 48 h | Potency, µM (titrated, usually from 46.1 µM), for inactives: at the highest dose activity, positive = re-replication, actives largely listed as activators; further: % of control where 0% means no effect; nearly all actives have a fitted effect of over 50% in size
An asterisk follows results filed as active; i = inactive; ? = inconclusive; / = no result given; [ ] = dose if it differs, or a comment. An excerpt weighted towards active compounds, which were near 7.9% of everything screened. The call rests on the fitted dose curve; in most records, active means well fitted curve in the direction sought with a large enough effect; inconclusive means small, poorly fitted or top-dose-only effect, or another doubt; inactive means no such curve, though single readings can be large; an effect the other way counts as inactive or inconclusive. Potency means the concentration at half of the fitted maximal effect.

SMILES	KB-3-1 tox	HT1080-NT tox	SW480 rereplic	KB-V1 cytotox	HT1080 IDH1KD tx	MCF10A rereplic
COc1ccc(S(=O)(=O)N2CCCC2CNC(=O)C(=O)NCc2ccccc2)cc1 (centres undefined)	?	-19.6%	-50.9%	?	-12.4%	-29.8%
CC(C)C1C(=O)N(Cc2cn(CCC3OCCCO3)nn2)CCS(=O)(=O)N1Cc1ccc(-c2ccc(Cl)c(Cl)c2)cc1 (centres undefined)	?	16.4µM*	/	?	?	/
CC(C)[Si]1(C(C)C)OCC2OC(n3cnc4c(N)ncnc43)C(N)C2O[Si](C(C)C)(C(C)C)O1 (centres undefined)	i	-17.9%	?	i	?	13µM*
OC(C[n+]1c(Cl)ccc2ccccc21)c1ccccc1 (centres undefined)	i	/	/	?	/	/
COc1cc(OC)c2c(c1)O/C(=C\c1ccccc1)C2=O	i	7.3%	?	i	6.1%	?
C[C@]12c3[nH]c4cc(-c5ccco5)ccc4c3CCN1C(=O)[C@@H](CC(=O)NCCC1=CCCCC1)C[C@@H]2C(=O)N1CCOCC1	i	-17.1%	?	i	-22.8%	-10.7%
CCOC(=O)c1cnc2ccc(OC)cc2c1Nc1cccc(C(C)=O)c1	i	/	/	i	/	/
COC(=O)C(NC(=O)c1ccccc1Cl)(Nc1ncc(S(=O)(=O)c2ccc([N+](=O)[O-])cc2)s1)C(F)(F)F (centres undefined)	?	13.7%	?	13µM*	0.0%	?
CC(Sc1nnc(-c2ccncc2)n1C)C(=O)NCC(=O)Nc1ccc(F)c(F)c1F (centres undefined)	i	5.1%	/	i	8.9%	/
Cc1cc(C)c2sc(NC(=O)C3=COCCO3)nc2c1	i	-1.4%	-0.5%	i	-22.2%	-0.1%
CCOC(=O)c1c(-c2ccccc2)csc1NC(=O)CSc1ccccc1	i	18.4%	-1.0%	18.4µM*	16.9%	9.4%
O=C(O)c1cccc(Nc2nc3ccccc3nc2NS(=O)(=O)c2ccccc2)c1	i	1.0%	1.4%	i	-0.7%	13.8%
Cc1cccc(C(=O)Nc2ccc(C(=O)Nc3ccc(O)cc3)cc2)c1	i	20.6µM*	-0.7%	i	7.31µM*	14.6µM*
CCN(CC)c1ccc(NC(=O)CCCN2C(=O)C(c3ccccc3)Oc3cccnc32)c(C)c1 (centres undefined)	i	/	/	i	/	/
CC(=NNc1nc2ccccc2s1)c1ccncn1	7.31µM*	?	?	?	?	7.31µM*
CCN(C(=O)COc1ccc2ccc(=O)oc2c1)C1CCCCC1	i	10.7%	-5.9%	18.4µM*	14.5%	0.0%
OCC(O)C[n+]1cccc(Br)c1 (centres undefined)	?	/	/	i	/	/
NC(=O)COC(=O)c1ccccc1OCC(=O)Nc1ccc(Br)cc1	i	/	/	i	/	/
O=C(CCNS(=O)(=O)c1ccc2c(c1)CCN2C(=O)C1CC1)Nc1ccc(F)cc1F	i	/	/	i	/	/
N#Cc1ccc(C(=O)OCC(=O)Nc2cccc(S(=O)(=O)NC3=NCCC3)c2)cc1	i	-4.0%	2.3%	i	4.3%	1.7%
COc1ccc(S(=O)(=O)NCc2ccccn2)cc1NC(=O)c1ccccc1F	1.46µM*	4.61µM*	5.8µM*	1.84µM*	5.8µM*	13µM*
CCOC(=O)c1nc(NCCc2ccccc2)sc1C	i	6.3%	6.3%	i	8.2%	2.06µM*
C1CCN(Cc2nnnn2C2CCCC2)CC1	i	1.7%	-3.9%	i	12.8%	-10.2%
CC(C#N)Sc1ccc(S(=O)(=O)N(C)C2CCCCC2)cn1 (centres undefined)	i	0.4%	-4.3%	i	2.1%	2.9%
COCCn1c(SC(C)C(=O)NCC2CCCO2)nc2scc(-c3ccc(F)cc3)c2c1=O (centres undefined)	i	2.7%	6.6%	?	3.5%	7.6%
SMILES	KB-3-1 tox	HT1080-NT tox	SW480 rereplic	KB-V1 cytotox	HT1080 IDH1KD tx	MCF10A rereplic
O=c1ncccn1C1OC(CO)C(O)C1O (centres undefined)	i	-4.1%	/	i	-7.4%	/
COc1ccc(NC(=O)CC2C(=O)N(c3ccc(OC)cc3)C(=O)N2CCc2cccs2)cc1 (centres undefined)	i	-0.1%	0.2%	14.6µM*	7.8%	7.9%
Cc1ccc(NC(=O)[C@H](NC(=O)[C@@H]2Cc3ccccc3CN2)c2ccccc2)cc1C	i	-4.0%	-2.9%	i	-7.2%	25.9µM*
O=C1c2c(-c3ccc(Br)cc3)noc2CCN1Cc1cn(Cc2cccnc2)nn1	?	-18.3%	/	23.1µM*	-6.6%	/
Cc1cc(C)c(NC(=O)Cn2c(=O)n(-c3ccc(F)cc3)c(=O)c3c(C)c(C(=O)N(C)C)sc32)c(C)c1	i	/	/	i	/	/
Cc1cc(C)c(C(=O)Nc2ccccc2)c(SCC(=O)Nc2ccc(Br)cc2C)n1	i	/	/	i	/	/
O=C(NC1CCCCC1)C1CCN(S(=O)(=O)N2CCCCCC2)CC1	i	3.2%	1.5%	16.4µM*	-13.8%	0.1%
CCOc1cc(CNCc2ccccc2)ccc1OCC(=O)NC1CCCCC1	/	-14.4%	?	/	1.3%	26.2%
O=c1c2cc(N3CCOCC3)ccc2[nH]c(=S)n1Cc1ccccc1Cl	i	-8.6%	?	i	-9.0%	23.1µM*
O=C(N/N=C\c1ccccn1)C1c2ccccc2Oc2ccccc21	i	?	18.4µM*	i	?	-33.9%
COc1cc(OC)cc(C(=O)Nc2ccccc2C(=O)NCc2cccnc2)c1	i	-19.0%	-2.0%	i	-5.5%	?
Cc1ccc(Cn2c(CN3CCC(C(=O)NCCc4ccccc4)CC3)cc3ccccc32)cc1	i	/	/	i	/	/
CCc1ccc2nc(SCC(=O)N(CC)CC)c(C#N)cc2c1	i	-1.1%	1.4%	13µM*	-1.8%	?
CCn1c(/C=C/N(C)c2ccccc2)[n+](CC)c2ccc(Cl)cc21	5.17µM*	7.08µM*	3.5%	i	-23.3%	26.6%
O=C(Nc1cccc(Cl)c1)c1ccccc1	i	7.7%	-58.2%	i	12.9%	-6.6%
NC(=O)C1CCN(c2ncc(-c3ccc4c(c3)OC(F)(F)O4)s2)CC1	i	/	/	i	/	/
Cc1ccc(C)c(S(=O)(=O)N2CCCCC2CCNC(=O)C(=O)NCc2ccccc2)c1 (centres undefined)	25.9µM*	?	?	?	?	?
CCCc1cc(=O)n2nc(N3CCC(C(=O)N4CCN(c5ccc(OC)cc5)CC4)CC3)sc2n1	i	?	-1.2%	i	13µM*	12.3%
Clc1ccc(SCc2nc3ccccc3[nH]2)cc1	i	-14.4%	0.8%	23.1µM*	-18.0%	?
Cc1cccc(C)c1Cn1c(C)c(C(=O)NCc2ccc([N+](=O)[O-])cc2)sc1=O	?	?	/	2.59µM*	?	/

Source: PubChem
